Screening data: PubChem BioAssay, NMMLSC
Shown are actives, neighbours in structure and some others; about 1.2% of the full set was active somewhere.
RGS16-Gao – modulates binding between human RGS16 and Galphao. bead-based flow cytometry RGS16-Galphao binding, fluorescence; actives lie on both sides. 0.38% of 220,000 active. AID 1441. binding response (% of control), % at 10 µM. O15492+P09471; call rule not given here;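 also: Galphao activated by GDP with aluminum fluoride before binding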
Target sequence (O15492 whole entry, looked up): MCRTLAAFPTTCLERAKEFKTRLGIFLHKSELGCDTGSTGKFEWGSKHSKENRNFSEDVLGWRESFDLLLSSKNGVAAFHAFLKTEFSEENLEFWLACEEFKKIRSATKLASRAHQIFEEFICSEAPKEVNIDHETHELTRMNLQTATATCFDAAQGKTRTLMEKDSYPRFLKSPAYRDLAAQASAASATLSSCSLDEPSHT
Target sequence (P09471 whole entry, looked up): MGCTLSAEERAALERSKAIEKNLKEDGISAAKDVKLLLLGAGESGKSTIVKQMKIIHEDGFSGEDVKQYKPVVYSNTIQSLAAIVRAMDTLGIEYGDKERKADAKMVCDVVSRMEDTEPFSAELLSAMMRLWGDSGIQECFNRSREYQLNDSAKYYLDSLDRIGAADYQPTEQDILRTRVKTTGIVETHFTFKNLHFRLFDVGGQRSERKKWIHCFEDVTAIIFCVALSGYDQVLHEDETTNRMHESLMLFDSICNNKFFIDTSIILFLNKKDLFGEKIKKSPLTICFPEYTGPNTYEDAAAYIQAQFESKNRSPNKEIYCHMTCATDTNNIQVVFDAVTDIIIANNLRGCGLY
RGS4-Gao reg – modulates binding of RGS4 to human Galphao; binding response (% of control), % at 10 µM; Multiplexed bead flow cytometry; actives lie on both sides; 0.33% of 220,000 active; in the data active = binding response below about 49% or above about 150%; inactive = in between;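 also: fluorescent Galphao activated with aluminum fluoride binding bead-coupled RGS4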
Target sequence (P09471 whole entry, looked up): as above
RGS7-Gao – human RGS7-Galphao interaction regulation | P09471 | Multiplexed bead flow cytometry, RGS7-Galphao binding; actives lie on both sides | binding response (% of control), % at 10 µM | 0.35% of 220,000 active | AID 1439; in the data active = binding response below about 49% or above about 150%; inconclusive = no clear call, values can overlap the other calls; inactive = in between;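 also: fluorescent Galphao held in activated GDP-AlF4 state binding bead-coupled RGS7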
RGS8-Gao – human RGS8-Galphao interaction regulation; P09471; multiplexed bead flow cytometry, RGS8-Galphao binding; actives lie on both sides; response (percent of control binding), % at 10 µM; 0.34% of 220,000 active; in the data active = response below about 60% or above about 140%; inactive = in between;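 also: Galphao activated as the GDP aluminium fluoride complex binding bead-coupled RGS8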
GSH fluor – GSH bead compound fluorescence profile; GSH beads flow cytometry, compound fluorescence 488/530 nm; hits give high values; AID 1776; 0.25% of 190,000 active; fluorescence (KMESF) at 10 µM; in the data active = fluorescence above about 89;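 also: glutathione beads carrying GST-tagged Bcl family fusion proteins plus one bare bead set; values are compound well signal with DMSO vehicle wells as background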
Avidin fluor – compound fluoresces at 488/530 nm on avidin beads | AID 1775 | fluorescence (KMESF) at 10 µM | 0.38% of 220,000 active | compound fluorescence 488/530 nm, flow cytometry; hits give high values; in the data active = fluorescence above about 47
An asterisk follows results filed as active; ? = inconclusive; nt = not tested or not shown; [ ] = another dose, or the depositor's remark.

SMILES	RGS16-Gao	RGS4-Gao reg	RGS7-Gao	RGS8-Gao	GSH fluor	Avidin fluor
CCOc1ccc(-c2nn[nH]n2)cc1	106.1	101.3	105.1	102.7	275*	8
O=C(CSc1nnnn1C1CCCCC1)Nc1ccc(F)cc1	102.5	104.5	108.1	103.2	22	5
CCn1c(SCC(=O)C(C)(C)C)nnc1-c1cnccn1	73.6	91.6	85.7	99.2	95*	4
Cc1nc2ccccc2n1CC(O)Cn1c(C(F)(F)F)nc2ccccc21 (stereo not drawn)	-15.7*	-27.7*	-8.4*	7.0*	11	-3
Cc1cccc(C(=O)Nc2nnc(SCC(=O)Nc3ccc4c(c3)oc3ccccc34)s2)c1	102.3	109.9	108.6	104.8	8	12
CC1=C(C(=O)OCCOc2ccccc2)C(c2ccsc2)NC(=O)N1C (stereo not drawn)	97.5	100.1	99.2	97.9	16	21
COc1ccc(-c2nnn(Cc3nn[nH]n3)n2)cc1OC	96.5	96.4	96.5	97.4	280*	8
O=C(CN1C(=O)c2ccccc2C1=O)OCC(=O)N1CCc2ccccc2C1	103.3	100.2	96.1	99.0	268*	8
Cc1nc(N)nc(N)c1/C=C/C(C)(C)c1ccc(Cl)cc1	99.1	99.5	96.8	100.8	7	7
O=C(c1ccco1)N1CCN(C(c2ccc(F)cc2)c2nnnn2Cc2cccs2)CC1 (stereo not drawn)	126.7	106.5	100.9	110.6	260*	7
CCOc1cccc(C(=O)Nc2cccc(-c3nnc(-c4ccc(C)cc4)o3)c2)c1	341.1	151.2*[activator]	142.6	109.0	24	46
O=C(O)CSCC(=O)N1CCN(S(=O)(=O)c2cc(Cl)cc(Cl)c2)CC1	98.5	96.5	?	100.6	nt	8
CCCCN(CC)Cc1ccc(CNC(=O)Nc2ccc(OCC)cc2)o1	106.2	112.9	132.9	101.4	34	87*
O=S(=O)(Nc1ccc(Cc2ccncc2)cc1)c1ccc(Br)cc1	1.0*	22.0*	15.0*	12.2*	20	-2
CC1CCN(C(=O)CSc2ccc(-c3ccccc3)nn2)CC1	100.9	96.4	94.4	102.7	11	5
Cc1nc(CSc2ccccc2)cc(=O)[nH]1	118.2	101.0	103.7	108.8	12	18
Cc1oc2c(O)c(O)ccc2c(=O)c1-c1ccccc1	89.1	91.7	?	93.7	nt	8
CCOC(=O)n1c(=O)[nH]c2ccc(Br)cc21	96.3	96.3	106.2	98.3	14	14
COC(=O)CNC(c1ccccc1)c1cc(Cl)ccc1NC(=O)c1cccc(Cl)c1 (stereo not drawn)	108.1	102.4	105.0	102.2	19	3
O=C1NC(c2ccccc2)Nc2c1sc(=S)n2-c1ccccc1 (stereo not drawn)	94.8	100.7	105.2	96.9	12	12
CN(C)c1ccc(/C=C2\SC(=S)N(Nc3ncc(C(F)(F)F)cc3Cl)C2=O)cc1	122.9	118.5	118.9	104.3	45	56*
CC(=O)Nc1cccc(OCC(=O)NS(=O)(=O)c2ccc(Cl)cc2)c1	106.5	104.1	103.8	100.0	99*	28
O=c1c2ccccc2c(C=Nc2cccc(O)c2)c(O)n1-c1ccc2c(c1)OCO2	100.3	85.4	92.6	98.0	12	57*
COc1ccc(OC)c(NC(=O)CN(Cc2ccccc2)S(C)(=O)=O)c1	96.0	96.9	91.5	99.0	14	10
S=C(NC1CCCC1)N1CCN(C/C=C/c2ccccc2)CC1	102	100	?	100	14	10
SMILES	RGS16-Gao	RGS4-Gao reg	RGS7-Gao	RGS8-Gao	GSH fluor	Avidin fluor
CCn1nnc(NC(=O)c2cccnc2Cl)n1	104.7	97.7	98.6	101.0	259*	9
O=C(COc1ccc2ccccc2c1)N1CCN(C(=O)c2cccnc2)CC1	104.0	109.6	133.3	103.4	17	85*
O=C1CSC(=S)N1Cc1cccnc1	100.9	103.5	99.8	97.4	65	8
Cc1cccc(-c2nc3ccccc3c(=O)n2NC(=O)c2ccc([N+](=O)[O-])c(C)c2)c1	101.6	106.7	147.2	98.6	19	73*
CC(C)NC(=O)C(=O)NNC(=O)C12CC3CC(CC(C3)C1)C2	72.5	82.3	100.6	88.8	109*	7
CCOc1cccc(C(=O)Nc2cccc(-c3nnc(-c4ccccc4)o3)c2)c1	93.0	93.4	89.2	94.9	20	8
CC(C)Cn1cnc2c(c(-c3ccccc3)c(-c3ccccc3)n2Cc2ccco2)c1=N	105.6	105.7	101.9	101.7	251*	8
CCCc1cc(=O)[nH]c(SCC(=O)Nc2ccc3c(c2)CCC3)n1	112.7	102.7	99.6	101.7	13	11
O=C(N/N=C/c1ccc([N+](=O)[O-])o1)c1ccccc1NS(=O)(=O)c1cccs1	96.8	97.9	?	97.4	nt	9
COc1ccccc1/C=C/C(=O)c1c2c(c(C)[nH]c1=O)CCCC2	107.5	101.1	102.8	100.8	33	14
O=C1CCc2cc(S(=O)(=O)NC(Cc3ccccc3)C(=O)NCCC3=CCCCC3)ccc2N1 (stereo not drawn)	101.9	105.8	143.2	97.0	20	54*
O=C(COc1ccc(Br)cc1)N1CCN(c2ccc([N+](=O)[O-])c(N3CCCCC3)c2)CC1	100.7	101.3	100.0	100.7	12	12
Fc1ccc(Cn2nnnc2C(c2ccc(Cl)cc2)N2CCSCC2)cc1 (stereo not drawn)	84.8	88.5	100.2	95.6	39	6
COc1ccc(C(O)c2coc3ccc(O)c(CN(C)C)c23)cc1 (stereo not drawn)	92.3	102.9	115.5	99.5	16	83*
CC(Sc1nnc(Cc2cccs2)n1C1CCCCC1)C(=O)N1CCc2ccccc21 (stereo not drawn)	98.3	98.4	104.0	97.0	17	48*
Cc1ccc(NC2=C(NCCO)C(=O)c3ccccc3C2=O)cc1	101.8	118.4	116.4	100.0	11	49*
CSc1c[n+]2c(n1C)CCC2	107.9	106.2	112.9	101.4	11	52*
Cc1nc2ccc(NC(=O)Cc3ccccc3F)cc2s1	102.5	114.6	?	102.7	17	53*
C=CCc1cccc(/C=N/NC(=O)c2ccccc2OC)c1O	96.4	96.0	97.2	98.4	11	5
Cc1ccccc1C(C(=O)NC1CCCCC1)N(C(=O)CNC(=O)c1ccco1)c1cccnc1 (stereo not drawn)	110.5	98.1	101.8	103.5	16	13
CCOCCn1c(CN2CCc3ccccc3C2)nc2c1c(=O)n(C)c(=O)n2C	94.1	95.3	?	98.7	nt	5
